{"source": "PubChem BioAssay AID1159580", "about": "(chemical genetic matrix, 2015)", "assay": "chemical genetic growth profiling, strain panel (AID 1159580);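 also: tested at 20 µM; growth read once vehicle control cultures reached saturation at 30 °C; 1 = growth at the plate median or of vehicle wells; lower values mean less growth of the strain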", "settings": "S. cerevisiae deletion strains, growth OD", "note": "Out of some 5,500 compounds screened, about 2,000 (36%) were called active. Inconclusive results (about 18%) are left out. The list shows a part of the results. Unmarked numbers belong to inactive results. Rule as the data show it: active = normalized growth mostly below about 0.91 (no sharp cut-off); inconclusive = no clear call, values can overlap the other calls; inactive = mostly above about 0.92."}
{"compound": "O=C(O)[C@@H](S)[C@@H](S)C(=O)O", "values": [{"measurement": "normalized growth", "setting": "locus YAL021C, strain ccr4, stronger effect = lower value", "result": "0.545 (active)"}, {"measurement": "normalized growth", "setting": "locus YAL026C, strain drs2, stronger effect = lower value", "result": "0.836 (active)"}, {"measurement": "normalized growth", "setting": "locus YAL030W, strain snc1, stronger effect = lower value", "result": 0.975}, {"measurement": "normalized growth", "setting": "locus YBL061C, strain skt5, stronger effect = lower value", "result": 0.967}, {"measurement": "normalized growth", "setting": "locus YBR009C, strain hhf1, stronger effect = lower value", "result": "0.875 (active)"}, {"measurement": "normalized growth", "setting": "locus YBR023C, strain chs3, stronger effect = lower value", "result": 0.962}, {"measurement": "normalized growth", "setting": "locus YBR171W, strain sec66, stronger effect = lower value", "result": 0.976}, {"measurement": "normalized growth", "setting": "locus YBR231C, strain swc5, stronger effect = lower value", "result": "0.887 (active)"}, {"measurement": "normalized growth", "setting": "locus YBR279W, strain paf1, stronger effect = lower value", "result": "0.922 (active)"}, {"measurement": "normalized growth", "setting": "locus YCL011C, strain gbp2, stronger effect = lower value", "result": 0.921}, {"measurement": "normalized growth", "setting": "locus YCL016C, strain dcc1, stronger effect = lower value", "result": 0.945}, {"measurement": "normalized growth", "setting": "locus YCL061C, strain MRC1, stronger effect = lower value", "result": 0.936}, {"measurement": "normalized growth", "setting": "locus YCL069W, strain vba3, stronger effect = lower value", "result": 0.953}, {"measurement": "normalized growth", "setting": "locus YCR088W, strain abp1, stronger effect = lower value", "result": 0.971}, {"measurement": "normalized growth", "setting": "locus YDL005C, strain med2, stronger effect = lower value", "result": 1}, {"measurement": "normalized growth", "setting": "locus YDL040C, strain nat1, stronger effect = lower value", "result": 0.971}, {"measurement": "normalized growth", "setting": "locus YDR001C, strain nth1, stronger effect = lower value", "result": 0.971}, {"measurement": "normalized growth", "setting": "locus YDR069C, strain doa4, stronger effect = lower value", "result": "0.681 (active)"}, {"measurement": "normalized growth", "setting": "locus YDR137W, strain rgp1, stronger effect = lower value", "result": "0.73 (active)"}, {"measurement": "normalized growth", "setting": "locus YDR159W, strain sac3, stronger effect = lower value", "result": 0.91}, {"measurement": "normalized growth", "setting": "locus YDR195W, strain ref2", "result": 1.01}, {"measurement": "normalized growth", "setting": "locus YDR297W, strain sur2, stronger effect = lower value", "result": 0.975}, {"measurement": "normalized growth", "setting": "locus YDR334W, strain swr1, stronger effect = lower value", "result": 0.958}, {"measurement": "normalized growth", "setting": "locus YDR335W, strain msn5, stronger effect = lower value", "result": "0.911 (active)"}, {"measurement": "normalized growth", "setting": "locus YDR392W, strain spt3, stronger effect = lower value", "result": "0.532 (active)"}, {"measurement": "normalized growth", "setting": "locus YEL003W, strain gim4, stronger effect = lower value", "result": 0.962}, {"measurement": "normalized growth", "setting": "locus YEL037C, strain rad23, stronger effect = lower value", "result": 0.953}, {"measurement": "normalized growth", "setting": "locus YEL061C, strain CIN8 (second series), stronger effect = lower value", "result": 0.977}, {"measurement": "normalized growth", "setting": "locus YER015W, strain faa2, stronger effect = lower value", "result": 0.958}, {"measurement": "normalized growth", "setting": "locus YER016W, strain bim1, stronger effect = lower value", "result": 0.952}, {"measurement": "normalized growth", "setting": "locus YER111C, strain swi4, stronger effect = lower value", "result": 0.965}, {"measurement": "normalized growth", "setting": "locus YER155C, strain BEM2 (second series), stronger effect = lower value", "result": "0.662 (active)"}, {"measurement": "normalized growth", "setting": "locus YFR010W, strain ubp6, stronger effect = lower value", "result": "0.828 (active)"}, {"measurement": "normalized growth", "setting": "locus YGL167C, strain pmr1, stronger effect = lower value", "result": 0.976}, {"measurement": "normalized growth", "setting": "locus YGL173C, strain kem1, stronger effect = lower value", "result": "0.892 (active)"}, {"measurement": "normalized growth", "setting": "locus YGL227W, strain vid30, stronger effect = lower value", "result": 0.978}, {"measurement": "normalized growth", "setting": "locus YGL240W, strain doc1, stronger effect = lower value", "result": "0.886 (active)"}, {"measurement": "normalized growth", "setting": "locus YGL253W, strain hxk2, stronger effect = lower value", "result": "0.678 (active)"}, {"measurement": "normalized growth", "setting": "locus YHR013C, strain ard1, stronger effect = lower value", "result": "0.533 (active)"}, {"measurement": "normalized growth", "setting": "locus YHR027C, strain rpn1, stronger effect = lower value", "result": "0.885 (active)"}, {"measurement": "normalized growth", "setting": "locus YHR030C, strain SLT2, stronger effect = lower value", "result": "0.337 (active)"}, {"measurement": "normalized growth", "setting": "locus YHR079C, strain IRE1, stronger effect = lower value", "result": "0.426 (active)"}, {"measurement": "normalized growth", "setting": "locus YHR142W, strain chs7, stronger effect = lower value", "result": 0.937}, {"measurement": "normalized growth", "setting": "locus YJL092W, strain hpr5, stronger effect = lower value", "result": 0.932}, {"measurement": "normalized growth", "setting": "locus YJL095W, strain BCK1 (second series), stronger effect = lower value", "result": 0.973}, {"measurement": "normalized growth", "setting": "locus YJL095W, strain BCK1, stronger effect = lower value", "result": "0.413 (active)"}, {"measurement": "normalized growth", "setting": "locus YJL115W, strain asf1, stronger effect = lower value", "result": 0.969}, {"measurement": "normalized growth", "setting": "locus YJL129C, strain trk1, stronger effect = lower value", "result": 0.982}, {"measurement": "normalized growth", "setting": "locus YJL154C, strain vps35, stronger effect = lower value", "result": 0.979}, {"measurement": "normalized growth", "setting": "locus YJL164C, strain tpk1, stronger effect = lower value", "result": 0.966}, {"measurement": "normalized growth", "setting": "locus YJL166W, strain qcr8, stronger effect = lower value", "result": "0.859 (active)"}, {"measurement": "normalized growth", "setting": "locus YJL187C, strain SWE1, stronger effect = lower value", "result": 0.979}, {"measurement": "normalized growth", "setting": "locus YJR066W, strain TOR1, stronger effect = lower value", "result": "0.417 (active)"}, {"measurement": "normalized growth", "setting": "locus YKL160W, strain elf1, stronger effect = lower value", "result": 0.974}, {"measurement": "normalized growth", "setting": "locus YKR026C, strain gcn3, stronger effect = lower value", "result": 0.978}, {"measurement": "normalized growth", "setting": "locus YKR091W, strain srl3, stronger effect = lower value", "result": 0.977}, {"measurement": "normalized growth", "setting": "locus YLL001W, strain dnm1, stronger effect = lower value", "result": "0.888 (active)"}, {"measurement": "normalized growth", "setting": "locus YLL026W, stronger effect = lower value", "result": 0.932}, {"measurement": "normalized growth", "setting": "locus YLL041C, strain sdh2, stronger effect = lower value", "result": 0.978}, {"measurement": "normalized growth", "setting": "locus YLR027C, strain aat2, stronger effect = lower value", "result": 0.938}, {"measurement": "normalized growth", "setting": "locus YLR113W, strain HOG1, stronger effect = lower value", "result": "0.443 (active)"}, {"measurement": "normalized growth", "setting": "locus YLR221C, strain rsa3, stronger effect = lower value", "result": 0.919}, {"measurement": "normalized growth", "setting": "locus YLR258W, strain gsy2, stronger effect = lower value", "result": 0.93}, {"measurement": "normalized growth", "setting": "locus YLR262C, strain YPT6 (second series), stronger effect = lower value", "result": 0.898}, {"measurement": "normalized growth", "setting": "locus YLR320W, strain mms22, stronger effect = lower value", "result": "0.798 (active)"}, {"measurement": "normalized growth", "setting": "locus YLR342W, strain FKS1, stronger effect = lower value", "result": 0.964}, {"measurement": "normalized growth", "setting": "locus YLR357W, strain rsc2, stronger effect = lower value", "result": "0.798 (active)"}, {"measurement": "normalized growth", "setting": "locus YLR370C, strain arc18, stronger effect = lower value", "result": "0.81 (active)"}, {"measurement": "normalized growth", "setting": "locus YLR384C, strain iki3, stronger effect = lower value", "result": 0.979}, {"measurement": "normalized growth", "setting": "locus YML120C, strain ndi1, stronger effect = lower value", "result": 0.987}, {"measurement": "normalized growth", "setting": "locus YMR058W, strain fet3, stronger effect = lower value", "result": "0.832 (active)"}, {"measurement": "normalized growth", "setting": "locus YMR125W, strain sto1, stronger effect = lower value", "result": 0.951}, {"measurement": "normalized growth", "setting": "locus YMR129W, stronger effect = lower value", "result": 0.963}, {"measurement": "normalized growth", "setting": "locus YMR205C, strain PFK2, stronger effect = lower value", "result": "0.808 (active)"}, {"measurement": "normalized growth", "setting": "locus YMR231W, strain pep5, stronger effect = lower value", "result": 0.982}, {"measurement": "normalized growth", "setting": "locus YNL071W, strain lat1, stronger effect = lower value", "result": "0.695 (active)"}, {"measurement": "normalized growth", "setting": "locus YNL183C, strain NPR1, stronger effect = lower value", "result": "0.516 (active)"}, {"measurement": "normalized growth", "setting": "locus YNL209W, strain ssb2, stronger effect = lower value", "result": 0.974}, {"measurement": "normalized growth", "setting": "locus YNL248C, strain rpa49, stronger effect = lower value", "result": 0.926}, {"measurement": "normalized growth", "setting": "locus YNL322C, strain KRE1 (second series), stronger effect = lower value", "result": 0.97}, {"measurement": "normalized growth", "setting": "locus YNR049C, strain mso1, stronger effect = lower value", "result": 0.941}, {"measurement": "normalized growth", "setting": "locus YOR001W, strain rrp6, stronger effect = lower value", "result": 0.992}, {"measurement": "normalized growth", "setting": "locus YOR070C, strain gyp1, stronger effect = lower value", "result": 0.961}, {"measurement": "normalized growth", "setting": "locus YOR080W, strain dia2, stronger effect = lower value", "result": 0.968}, {"measurement": "normalized growth", "setting": "locus YOR083W, strain WHI5, stronger effect = lower value", "result": 0.924}, {"measurement": "normalized growth", "setting": "locus YOR106W, strain vam3, stronger effect = lower value", "result": "0.496 (active)"}, {"measurement": "normalized growth", "setting": "locus YOR231W, strain MKK1, stronger effect = lower value", "result": "0.324 (active)"}, {"measurement": "normalized growth", "setting": "locus YOR265W, strain rbl2, stronger effect = lower value", "result": 0.976}, {"measurement": "normalized growth", "setting": "locus YOR270C, strain vph1, stronger effect = lower value", "result": "0.357 (active)"}, {"measurement": "normalized growth", "setting": "locus YOR290C, strain snf2, stronger effect = lower value", "result": "0.722 (active)"}, {"measurement": "normalized growth", "setting": "locus YPL051W, strain arl3, stronger effect = lower value", "result": "0.899 (active)"}, {"measurement": "normalized growth", "setting": "locus YPL078C, strain atp4, stronger effect = lower value", "result": 0.96}, {"measurement": "normalized growth", "setting": "locus YPL106C, strain sse1, stronger effect = lower value", "result": 0.931}, {"measurement": "normalized growth", "setting": "locus YPL240C, strain hsp82, stronger effect = lower value", "result": 0.987}, {"measurement": "normalized growth", "setting": "locus YPL256C, strain CLN2, stronger effect = lower value", "result": "0.474 (active)"}]}
